High-throughput results: PubChem BioAssay, National Center for Advancing Translational Sciences (NCATS)
The list is not random: actives were taken first. Their share in the collection is about 11%.
VP16 counter: Gal4-VP16 reporter inhibition counter-screen | Potency, µM (series often up to 53.6 µM), actives largely listed as inhibitors | Drosophila S2 Gal4-VP16 UAS-luciferase, luminescence, 20 h | 310,000 compounds, 3.5% hits;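 also: Gal4-VP16 expression switched on by copper sulfate through the metallothionein promoter; nearly all actives have a fitted effect of over 50% in size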
RORg inh: ROR gamma (mouse) transcription inhibition; Drosophila S2 Gal4-RORgamma UAS-luciferase reporter, 20 h; 310,000 compounds, 5.4% hits; Potency, µM (titrated, usually from 53.6 µM), most hits filed as inhibitors; also: nearly all actives have a fitted effect of over 60% in size
Target sequence (P51450 whole entry, looked up, the tested form may be a part): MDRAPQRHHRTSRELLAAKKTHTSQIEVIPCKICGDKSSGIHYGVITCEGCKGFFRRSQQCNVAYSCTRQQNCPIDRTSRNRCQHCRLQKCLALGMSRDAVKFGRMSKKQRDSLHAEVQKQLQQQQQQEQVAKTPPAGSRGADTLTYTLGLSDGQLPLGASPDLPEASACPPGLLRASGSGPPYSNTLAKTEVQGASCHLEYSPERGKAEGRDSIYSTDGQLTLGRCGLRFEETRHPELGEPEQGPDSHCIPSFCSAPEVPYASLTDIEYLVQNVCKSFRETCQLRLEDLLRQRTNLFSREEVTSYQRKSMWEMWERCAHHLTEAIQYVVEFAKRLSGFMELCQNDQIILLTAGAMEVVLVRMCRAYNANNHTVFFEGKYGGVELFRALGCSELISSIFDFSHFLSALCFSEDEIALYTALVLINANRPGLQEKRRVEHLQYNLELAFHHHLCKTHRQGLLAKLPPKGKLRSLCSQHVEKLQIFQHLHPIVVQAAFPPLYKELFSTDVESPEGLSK
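Read-out: Photinus luciferase luminescence; inhibitors lower reporter signal. Insect Schneider cells with Gal4-ROR gamma fusion under metallothionein promoter, UAS reporter; 700 uM final copper sulfate induction, 20 hr, ambient temperature.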
MCF10A rerep: inducers of DNA re-replication in MCF 10A breast cells; MCF 10A DNA re-replication, Hoechst nuclear intensity, 48 h; 350,000 compounds, 2.9% hits; Potency, µM (doses to about 46.1 µM), usual class: activators; also: nearly all actives have a fitted effect of over 50% in size
IL-1B inflam inh: blocks inflammasome-driven IL-1 beta release. activity change, % at 57.5 µM. AID 743279. THP-1 LPS/ATP IL-1B secretion, AlphaLISA, 16 h; hits give low values. 360,000 compounds, 4.7% hits; in the data active = activity change below about -50%; inconclusive = mostly about -30% to -49%
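THP-1 cells pretreated 1 hr with compounds (up to 57.5 uM final), then stimulated with LPS (250 ng/mL final) plus ATP (1.25 mM final); secreted IL-1B measured by AlphaLISA after 16 hr, decreased signal indicating inhibition.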
SW480 rereplic: DNA re-replication induction in SW480 cells; SW480 DNA re-replication, Hoechst DNA content imaging, 48 h; Potency, µM (highest dose often 46.1 µM), hits mostly activators; AID 624297; 340,000 compounds, 1.8% hits; also: nearly all actives have a fitted effect of over 55% in size
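Hoechst fluorescence of nuclei (405 nm excitation, 500-530 nm emission) measured by plate-scanning imager after 48 hr compound exposure at 37 C; re-replication scored as increased number of nuclei with elevated intensity.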
Of the large screens only hits and unclear results are named; the others gave an inactive call. Unless noted, calls follow the shape of the dose curve; as a rule, active = well fitted curve in the direction sought with a large enough effect; inconclusive = small, poorly fitted or top-dose-only effect, or another doubt; inactive = no such curve, though single readings can be large; an effect the other way counts as inactive or inconclusive.

O=C(Nc1cccc([N+](=O)[O-])c1)Nc1cnccn1	RORg inh inconclusive, SW480 rereplic inconclusive
Cc1cc(/C=C2\SC(N)=NC2=O)c(C)n1-c1ccccc1	none
CCCC(=O)NC(c1ccc(C(C)C)cc1)c1ccc2cccnc2c1O (stereo unspecified)	VP16 counter 2.82µM, RORg inh 2.24µM, MCF10A rerep inconclusive, SW480 rereplic 1.3µM
CCOC(=O)C1(CCCc2ccccc2)CCN(Cc2nccn2CC)CC1	VP16 counter inconclusive, RORg inh 3.98µM, MCF10A rerep inconclusive, IL-1B inflam inh -55.1, SW480 rereplic inconclusive
CCOc1ccc(-n2nnnc2SCC(=O)c2ccccc2)cc1	MCF10A rerep 4.1µM, SW480 rereplic inconclusive
Cc1noc2ncnc(Sc3ccccc3Cl)c12	MCF10A rerep inconclusive, SW480 rereplic inconclusive
CCC(C(=O)Nc1ccccc1OC)n1c(C(=O)OC)cc2ccsc21 (stereo unspecified)	MCF10A rerep inconclusive, IL-1B inflam inh -57.0, SW480 rereplic inconclusive
COc1ccc(C(=O)c2ccc(N3CCOCC3)cc2)c(OC)c1	none
CC1CCN(C(=O)/C(=C/c2ccccc2Cl)c2ccccc2)CC1	VP16 counter inconclusive, MCF10A rerep 16.4µM
O=C(N/N=C/c1c(O)n(-c2ccc(Cl)cn2)c(=O)c2ccccc12)C1CC1	VP16 counter 7.9µM, RORg inh 5.6µM, SW480 rereplic inconclusive
CC(C)C(NC(=O)CSc1ccc(Cl)cc1)C(C)C	RORg inh inconclusive, MCF10A rerep 25.9µM
COc1cccc(CNC(=O)c2ccc(NS(=O)(=O)c3ccc4[nH]c(=O)[nH]c4c3)cc2)c1	none (no result: VP16 counter, RORg inh)
CN(C)/C=N/C(=S)Nc1ccc(Br)cc1F	VP16 counter 13µM, RORg inh inconclusive
O=C(Nc1ccc(F)cc1)c1cc(-c2ccccn2)nc2c(Cl)cccc12	RORg inh 13µM, MCF10A rerep inconclusive, SW480 rereplic inconclusive
Cc1nc2ccccc2c(=O)n1/N=C/c1ccc(F)cc1	none
Cc1noc(C)c1COC(=O)CCCc1nc2ccccc2s1	VP16 counter 7.94µM, RORg inh inconclusive
Cc1ccc(CCNC(=O)c2cc(-c3ccncc3)nc3ccccc23)cc1	SW480 rereplic inconclusive
COc1ccccc1-c1c(C#N)c(N)nc2c1CCc1ccccc1-2	VP16 counter inconclusive, MCF10A rerep inconclusive, SW480 rereplic 20.6µM
O=C1c2cccc(NCCNCCO)c2C(=O)c2cccc(NCCNCCO)c21	IL-1B inflam inh -117.2 (no result: VP16 counter, RORg inh)
COc1ccc(CNC(=S)Nc2ccc(-c3ccccc3)cc2)cc1	VP16 counter 7.1µM, RORg inh inconclusive
O=C(O)/C=C/C(=O)Nc1ccccc1-c1ccccc1	none
O=C(NC(C(=O)N/N=C/c1c2ccccc2cc2ccccc12)c1n[nH]c(=O)c2ccccc12)c1ccccc1 (stereo unspecified)	MCF10A rerep 2.06µM, IL-1B inflam inh inconclusive, SW480 rereplic 8.2µM
COc1cc(-c2cc(NC=O)c3ncc(-c4ccc(C(C)=O)cc4)n3c2)ccc1O	none (no result: VP16 counter, RORg inh, MCF10A rerep, SW480 rereplic)
C=Cc1ccc(Cn2nc(-c3ccc(C)cc3)ccc2=O)cc1	MCF10A rerep inconclusive, IL-1B inflam inh -78.8, SW480 rereplic 16.4µM
Cc1nc(NC(=O)c2ccccc2)sc1Cc1ccc2c(c1)OCO2	VP16 counter inconclusive, RORg inh 13µM, MCF10A rerep inconclusive, SW480 rereplic 26µM
CC1CCc2nc3ccccc3c(C(=O)OCC(=O)NC3CCS(=O)(=O)C3)c2C1 (stereo unspecified)	none
CC(=O)c1c(N2CCCC2)[nH]c(-c2ccccc2)nc1=S	VP16 counter 7.94µM, RORg inh 5.62µM, SW480 rereplic inconclusive
CCCN1CCc2c(sc(NC(=O)c3ccc(S(=O)(=O)N4CCCC4)cc3)c2C(N)=O)C1	MCF10A rerep inconclusive
C=CCNC(=S)N/N=C/c1cn(-c2ccccc2)nc1-c1ccc(OC)cc1	VP16 counter 1.26µM, RORg inh 0.708µM, MCF10A rerep inconclusive
CC(NC(=O)c1cc(COc2ccc3ncccc3c2)on1)c1ccc(F)cc1 (stereo unspecified)	VP16 counter 7.08µM, RORg inh inconclusive
COc1ccc(Cc2n[nH]c(=S)n2-c2ccc3c(c2)OCCO3)cc1	RORg inh 8.91µM
CC(=O)n1cc(Nc2ccc([N+](=O)[O-])cc2)c2ccccc21	SW480 rereplic inconclusive
O=C(Nc1nc2ccccc2s1)c1ccc2sc([C@H]3C[C@H](O)[C@@H](CO)O3)nc2c1	none (no result: VP16 counter, RORg inh, MCF10A rerep, SW480 rereplic)
COc1ccc(S(=O)(=O)N(C)CC(=O)Nc2ccc3c(c2)OCO3)cc1	none
Cc1cc(/C=N/NC(=O)c2ccc(O)cc2)c(C)n1CC(C)C	RORg inh 7.94µM, IL-1B inflam inh -53.1
CCCOc1cccc(C(=O)Nc2cccnc2)c1	MCF10A rerep inconclusive, SW480 rereplic inconclusive
O=[N+]([O-])c1c(NCCCO)cc(SCc2ccco2)c2nonc12	VP16 counter inconclusive, RORg inh inconclusive, MCF10A rerep inconclusive, IL-1B inflam inh -97, SW480 rereplic inconclusive
CCc1ccc(C(=O)C(C)CN2CCCCC2)cc1 (stereo unspecified)	SW480 rereplic inconclusive (no result: IL-1B inflam inh)
CC1CCCCC1NC(=O)CCCCCn1c(=S)[nH]c2ccccc2c1=O (stereo unspecified)	RORg inh 15.8µM
O=C(NCCN1CCN(c2ccccc2F)CC1)c1cccn2c(=O)c3ccccc3nc12	MCF10A rerep 5.17µM
Cc1nc(Nc2ncc3c(n2)CC(C)(C)CC3=O)nc2ccccc12	none (no result: VP16 counter, RORg inh)
O=C(c1ccccc1)n1c(=S)nc2ccccn21	VP16 counter inconclusive, RORg inh inconclusive
COc1ccc(-c2nc3ncnn3cc2C)cc1F	none
CC(=O)N[C@@H](C(=O)O)C(C)(C)SN=O	none (no result: MCF10A rerep, IL-1B inflam inh, SW480 rereplic)
CC1(C)CC[C@]2(CO)CC[C@]3(C)C(=CCC4[C@@]5(C)CC[C@H](O)[C@@](C)(CO)C5CC[C@]43C)[C@@H]2C1 (stereo partly specified)	MCF10A rerep 10.3µM (no result: VP16 counter, RORg inh)
COc1ccc(C2=NOC(Cn3nc(C(=O)NCc4ccccc4OC)cc3-c3ccccc3)C2)cc1 (stereo unspecified)	MCF10A rerep inconclusive (no result: VP16 counter, RORg inh)
Cc1cc(SCc2ccc(Br)cc2)nc(=O)[nH]1	IL-1B inflam inh inconclusive
COc1ccc(-n2c(C)c(C)c3c(NCCCO)ncnc32)cc1	none
Cc1cc(C(=O)O)cc(S(=O)(=O)Nc2c(C)nn(C)c2C)c1C	none (no result: VP16 counter, RORg inh)
C=CCn1c(COc2cccc(C)c2C)nnc1SCC(=O)N1CCN(c2ccccc2)CC1	VP16 counter inconclusive, RORg inh inconclusive, MCF10A rerep inconclusive, IL-1B inflam inh -55, SW480 rereplic inconclusive
Cc1nc(N2CCN(C(=O)c3ccco3)CC2)c(C#N)c2c1CCCC2	VP16 counter inconclusive, IL-1B inflam inh -84
COc1cc2cc(/C=C/C(=O)c3ccco3)c(Cl)nc2cc1OC	VP16 counter 7.94µM, RORg inh inconclusive, MCF10A rerep 23.1µM, SW480 rereplic 20.6µM
Fc1ccc(Nc2nc(NCc3cccs3)nc3ccsc23)cc1	none (no result: VP16 counter, RORg inh, MCF10A rerep, SW480 rereplic)
COc1ccc(C(=O)N2CCC3(CCCN(c4cccc(-c5ccccc5)c4)C3)CC2)cc1	none (no result: MCF10A rerep, IL-1B inflam inh, SW480 rereplic)
C=CC[C@@H](CC(=O)N[C@H](CO)Cc1ccccc1)C(=O)N[C@H](COC(=O)[C@@H](CC=C)Cc1ccc(F)cc1)Cc1c[nH]c2ccccc12	IL-1B inflam inh inconclusive (no result: VP16 counter, RORg inh)
CC(C)(C)N1C(=O)[C@H]2[C@@H]3[C@H](O)[C@H](O)CC(=O)[C@H]3CC[C@H]2C1=O	none (no result: MCF10A rerep, IL-1B inflam inh, SW480 rereplic)
Cc1cccc(Nc2nc(-c3sc(C)nc3C)cs2)c1	VP16 counter inconclusive, RORg inh inconclusive, IL-1B inflam inh -53.8
